# In PubChem BioAssay:
# The source made the active and inactive calls. Unless noted, no stated cut-off is given here; in the data, active means nuclear beta-catenin stimulation mostly above about 4.2% (no sharp cut-off); inactive means mostly below about 10%.
# Legend:
# [1] = stimulators of nuclear beta-catenin in C2C12, primary screen, imaging, WNT3A-conditioned medium, mouse C2C12, NPC library (AID 1117326); details: stronger effect = higher value; further: reference of the scale not given here
# [2] = stimulators of insulin release from INS-1E, primary screen, cell-based, 5 mM glucose, NPC library (AID 1117329;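 active means compound raises insulin release from rat beta cells at 5 mM glucose, no numeric limit stated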; further: reference of the scale not given here); details: rat INS-1E insulin secretion, at 10 µM, stronger effect = higher value
# [3] = growth inhibition of GSK3B-pretreated HCT116 cells – cell-based, CellTiter-Glo, 0.2 to 20 µM (AID 1117336;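 active means compounds lowering colon cancer cell viability after pretreatment blocking the GSK3B kinase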); details: HCT116 viability after GSK3B inhibitor, at 20 µM, stronger effect = higher value
# [4] = inhibition of endothelial tube formation, primary screen, imaging, VEGF stimulated, CD31 staining, tube area, NPC library (AID 1117340;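 active means compound that reduces growth-factor-driven endothelial tube area in a mixed cell culture, no cutoff stated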); details: VEGF-stimulated ADSC/ECFC co-culture, at 10 µM, stronger effect = higher value
# [5] = glucagon-like peptide 1 release enhancers, primary assay, NCI-H716 cell line, NPC library (AID 1117341;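 active means compound raises GLP1 secretion from the human gut endocrine cells, with no numeric limit stated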; further: reference of the scale not given here); details: NCI-H716 cells, at 10 µM, stronger effect = higher value
# [6] = HCT116 colon cancer cell growth inhibition, primary screen, CellTiter-Glo luminescence, NPC library (AID 1117342;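 active means compounds that lower survival of HCT116 colon cancer cells in the luminescence readout, no numeric limit stated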); details: at 20 µM (top of the series)
# [7] = CellTiter-Glo luminescent readout of SW480 viability loss, NPC library primary (AID 1117343;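 active means compounds that lower viability of the colon cancer cells in the luminescence readout, with no numeric limit stated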); details: CellTiter-Glo luminescence; at 20 µM (top of the series)
# [8] = decreased DLD-1 cellular survival, CellTiter-Glo luminescent readout, NPC compound collection, primary HTS (AID 1117346;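 active means compounds that lower survival of DLD-1 colon cancer cells in the luminescence readout, no cutoff given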); details: DLD-1 viability, CellTiter-Glo luminescence; at 20 µM (top of the series)
SMILES,nuclear beta-catenin stimulation ([1]; at 10 µM),"nuclear beta-catenin stimulation ([1]; stimulation, at 2 µM) [%]",insulin secretion stimulation [2],viability decrease [3],tube area decrease [4],GLP1 secretion stimulation [5],inhibition of viability [6],viability decrease (inhibition) [7],viability decrease (inhibition) [8]
O=C(O)Cc1ccc2c(c1)C(=O)c1ccccc1CO2,0.5% (inactive),0.6,0.2% (inactive),-4.5% (inactive),-16.2% (inactive),1.7% (inactive),-7.1% (inactive),-5.2% (inactive),-10.1% (inactive)
O=C1CCC(C(=O)O)N1 (stereo unspecified),-1.2% (inactive),2.3,2.6% (inactive),-7.5% (inactive),6.4% (inactive),-3.6% (inactive),2.4% (inactive),-1.5% (inactive),-4% (inactive)
NCC[C@H](O)C(=O)N[C@@H]1C[C@H](N)[C@@H](O[C@H]2O[C@H](CN)[C@@H](O)[C@H](O)[C@@H]2O)[C@H](O)[C@@H]1O[C@H]1O[C@H](CO)[C@@H](O)[C@H](N)[C@@H]1O,0.4% (inactive),-1.1,1.1% (inactive),-9.3% (inactive),-7.9% (inactive),0.5% (inactive),-2.7% (inactive),-3.7% (inactive),0.5% (inactive)
C[C@H](CN1CCCC1)C(=O)c1ccc(C(F)(F)F)cc1,5.1% (inactive),-1.9,8.3% (inactive),-5.5% (inactive),-4% (inactive),-0.4% (inactive),7.8% (inactive),73.8% (active),68.1% (active)
N[C@@H](CSCCCO)C(=O)O,-1.1% (inactive),1.4,-0.6% (inactive),-4.55% (inactive),1.7% (inactive),-0.3% (inactive),-17.6% (inactive),17.3% (inactive),-1.1% (inactive)
O=C(OC1C[C@@H]2CC3C[C@@H](C1)N2CC3=O)c1c[nH]c2ccccc12 (stereo partly specified),-1.1% (inactive),-0.5,10.8% (inactive),4.3% (inactive),-15.2% (inactive),0.9% (inactive),42% (inactive),12.6% (inactive),17.7% (inactive)
Cc1cccc(C)c1NC(=O)CN1CCCC1,-0.4% (inactive),0.7,0.6% (inactive),4.2% (inactive),-6.7% (inactive),1.1% (inactive),37.9% (inactive),3.5% (inactive),2.4% (inactive)
COc1ccc2cc1Oc1cc3c(cc1OC)CC[N+](C)(C)[C@H]3Cc1ccc(cc1)Oc1c(OC)c(OC)cc3c1[C@@H](C2)[N+](C)(C)CC3,0.3% (inactive),-0.1,0.65% (inactive),13.2% (inactive),3.3% (inactive),2.3% (inactive),7.8% (inactive),14% (inactive),6.2% (inactive)
CC1(S(=O)(=O)O)CC(=O)c2ccccc2C1=O (stereo unspecified),30.3% (inactive),-0.2,-0.7% (inactive),98.8% (active),54.7% (active),1.2% (inactive),99.2% (active),102% (active),102% (active)
O=C(O)Cc1ccccc1Oc1ccc(Cl)cc1Cl,0.5% (inactive),0.7,1.5% (inactive),-7.6% (inactive),3.2% (inactive),1% (inactive),-0.8% (inactive),-5% (inactive),5.9% (inactive)
Nc1ccc(C(=O)OCC(O)CO)cc1 (stereo unspecified),3.1% (inactive),3.7,0.6% (inactive),0.9% (inactive),-15.4% (inactive),-0.9% (inactive),6.7% (inactive),-16.3% (inactive),-3.4% (inactive)
CCC(C(=O)NC(=O)NC(C)=O)c1ccccc1 (stereo unspecified),0.9% (inactive),0.2,0.6% (inactive),78.3% (active),7.5% (inactive),-4.7% (inactive),46.2% (inactive),70.3% (active),6.1% (inactive)
N#C/C(=C1/SC[C@@H](c2ccc(Cl)cc2Cl)S1)n1ccnc1,0.7% (inactive),2.8,2.35% (inactive),88% (active),23.8% (inactive),-1.8% (inactive),101% (active),116% (active),84.3% (active)
CCCc1ncc(C(=O)O)s1,-1.1% (inactive),-1.2,4.2% (inactive),-8.2% (inactive),9.7% (inactive),-5.4% (inactive),5.1% (inactive),2.1% (inactive),-6.8% (inactive)
CC(C)(C)c1ccc2c(S(=O)(=O)O)c(C(C)(C)C)ccc2c1,-2.9% (inactive),-1.4,0.3% (inactive),-22% (inactive),-2.7% (inactive),1% (inactive),-18.9% (inactive),9% (inactive),-14.4% (inactive)
C/C=C/C=N/NC(=O)c1ccncc1,0.2% (inactive),0.6,-2.2% (inactive),-6.2% (inactive),6% (inactive),-0.1% (inactive),17% (inactive),27.7% (inactive),-3.65% (inactive)
O=C(COCCOCCOCC(=O)Nc1c(I)cc(I)c(C(=O)O)c1I)Nc1c(I)cc(I)c(C(=O)O)c1I,0.1% (inactive),-1.8,2.45% (inactive),-23.9% (inactive),-2.4% (inactive),-3.2% (inactive),-13.4% (inactive),-37.4% (inactive),-13.3% (inactive)
CCCCC(CC)COC(=O)/C=C/c1ccc(OC)cc1 (stereo unspecified),-1.6% (inactive),-0.8,2.6% (inactive),5.9% (inactive),3.3% (inactive),0.8% (inactive),15.9% (inactive),-7.2% (inactive),3.7% (inactive)
COC(=O)c1cc(Cl)c(NC(C)=O)cc1OC,1.9% (inactive),0.7,0.95% (inactive),-12.1% (inactive),-7.7% (inactive),1.2% (inactive),-1.4% (inactive),-23.1% (inactive),-11.9% (inactive)
Cc1ccc(CCn2c3c(c4cc(Cl)ccc42)CN(C)CC3)cn1,0.2% (inactive),0.7,42% (active),40.3% (inactive),3.4% (inactive),1.7% (inactive),62.1% (active),81.6% (active),11.5% (inactive)
COC(=O)C1=C(C)NC(C)=C(C(=O)OCCc2ccc(N3CCN(C(c4ccccc4)c4ccccc4)CC3)cc2)C1c1cccc([N+](=O)[O-])c1 (stereo unspecified),2.5% (inactive),0.7,0% (inactive),14.1% (inactive),44.2% (active),-3.4% (inactive),32.3% (inactive),39.1% (inactive),-1.2% (inactive)
Cc1cc(C)c(NC(=O)CN(CC(=O)O)CC(=O)O)c(C)c1Br,1.9% (inactive),0.6,0.25% (inactive),29.2% (inactive),-4.1% (inactive),-3.7% (inactive),13.3% (inactive),4.7% (inactive),-14.9% (inactive)
CCC(C(=O)O)c1ccc(N2Cc3ccccc3C2=O)cc1 (stereo unspecified),0.8% (inactive),-0.1,1.25% (inactive),15.4% (inactive),-24.8% (inactive),1% (inactive),-4.3% (inactive),-8.7% (inactive),-10% (inactive)
C=C(C)C(=O)OCC(O)CO (stereo unspecified),7.5% (inactive),28.1,2.7% (inactive),3% (inactive),-13.7% (inactive),-1.4% (inactive),1.9% (inactive),-10.3% (inactive),20.3% (inactive)
CC1(C)OC[C@@H](COC(=O)CCc2ccc(OC[C@@H](O)CNCCNC(=O)N3CCOCC3)cc2)O1,0.8% (inactive),1.1,4% (inactive),-3.9% (inactive),-22.2% (inactive),0.6% (inactive),8% (inactive),33.8% (inactive),44% (inactive)
Cc1c(C(C)C)c(=O)n(-c2ccccc2)n1C,-0.3% (inactive),-0.2,-0.6% (inactive),-2.5% (inactive),-2.7% (inactive),0.4% (inactive),-15.5% (inactive),36.6% (inactive),8.15% (inactive)
O=C(c1ccccc1)C(O)c1ccccc1 (stereo unspecified),0.5% (inactive),0.8,-1.6% (inactive),-1.05% (inactive),-9.2% (inactive),-0.3% (inactive),2.8% (inactive),9.2% (inactive),6.95% (inactive)
COC(=O)[C@H]1[C@H]2C[C@@H]3c4[nH]c5cc(OC)ccc5c4CCN3C[C@H]2C[C@@H](OC(=O)COc2ccc(OC)cc2)[C@@H]1OC,3.2% (inactive),-0.2,-1.2% (inactive),10.9% (inactive),9.6% (inactive),8.5% (inactive),33.6% (inactive),-12.3% (inactive),1.9% (inactive)
CCCCCOc1ccc(C2SC(=O)NC2=O)cc1OCC (stereo unspecified),-0.1% (inactive),11.7,0.7% (inactive),46.8% (inactive),5.8% (inactive),3.7% (inactive),32.6% (inactive),6.6% (inactive),11.8% (inactive)
